Outcome data for two compounds are collected here from PubChem BioAssay AID1403 (National Center for Advancing Translational Sciences (NCATS), 2008).

Results filed as inconclusive are left out. Calls of active or inactive are those of the source. The call rests on the fitted dose curve; in most records, active means well fitted curve in the direction sought with a large enough effect in the signal ratio; inconclusive means small, poorly fitted or top-dose-only effect, or a change in a side signal; inactive means no such curve, though single readings can be large or run the other way; the % refers to the signal ratio.

The target in this experiment is Follicle-stimulating hormone receptor (Homo sapiens) (UniProt P23945). The experiment in a line: Counterscreen for Agonists of Thyroid Stimulating Hormone Receptor: HTRF Activity in a Follicle Stimulating Hormone Receptor Cell Line. The following applies: HEK293-FSHR cells, 30 min; series mostly up to 91.7 µM. From the text:
NIH Chemical Genomics Center [NCGC] NIH Molecular Libraries Screening Centers Network [MLSCN] MLSCN Grant: 1 X01 MH080680-01 PI Name: Dr. Marvin Gershengorn, NIH NCGC Assay Overview: Confirmation of Thyroid Stimulating Hormone Receptor Agonists TSH is an alpha/beta heterodimeric glycoprotein hormone secreted from the anterior pituitary gland which belongs to the glycoprotein hormone family. The actions of TSH are mediated by a seven-transmembrane receptor, which upon TSH binding couples preferentially to the G-alpha (s) protein (Gs), resulting in activation of adenylate cyclase and increase in cyclic adenosine 3', 5' monophosphate (cAMP). The TSH receptor (THSR) is mainly expressed in thyroid follicular cells and regulates their growth and function. […] In order to confirm specificity of the compounds to the TSHR, a confirmatory assay was conducted on a similar family member, the Follicle Stimulating Hormone (FSH) receptor, transfected into a HEK 293 cell line, using an orthogonal detection technology to measure cAMP stimulation: antibody-based Homogeneous Time Resolved Fluorescence (HTRF).
NCGC Assay Protocol Summary: Homogeneous Time Resolved Fluorescence (HTRF) cAMP Assay. […] Plates were measured using the Envision plate reader (PerkinElmer, Boston, MA) with excitation at 330 nm and emissions of 615 nm and 660 nm. […]
Background: Counterscreens check selectivity or assay interference.

Turning to `CCOC(=O)C1=C(N)Oc2c(c(=O)oc3ccccc23)C12C(=O)N(C)c1ccccc12` (configuration not stated), the call was inactive.
Turning to `C=CCN1C(=O)C2(C(C(=O)OC)=C(N)Oc3c2c(=O)oc2ccccc32)c2ccccc21` (configuration not stated), the result was inactive.
